Whole data set: some 35,000 sequences, median “fluorescence intensity (a.u.)” near 10,000, cut for the highest 2% near 52,000. The sample holds the highest values, similar sequences and a random draw of the others, so the mix is not that of the screen.
Each sequence was assayed against T1, OsWOX13 (Oryza sativa, UniProt Q5QMM3 1-267) (assay: protein-binding microarray (RPBM); PBS, 2% BSA, 51.3 ng/ul salmon testes DNA, 50 uM zinc acetate, 200 nM TF, 25 C, 1 h; high values mean tight binding). Settings: protein: recombinant; tags: N-terminal polyhistidine and DsRed monomer fusion (pET32a); label: CyDye5-dUTP incorporated in the synthesized complementary strand; 3' TTTTT single-stranded linker to array surface; dsDNA, one strand shown.
T1 sequence: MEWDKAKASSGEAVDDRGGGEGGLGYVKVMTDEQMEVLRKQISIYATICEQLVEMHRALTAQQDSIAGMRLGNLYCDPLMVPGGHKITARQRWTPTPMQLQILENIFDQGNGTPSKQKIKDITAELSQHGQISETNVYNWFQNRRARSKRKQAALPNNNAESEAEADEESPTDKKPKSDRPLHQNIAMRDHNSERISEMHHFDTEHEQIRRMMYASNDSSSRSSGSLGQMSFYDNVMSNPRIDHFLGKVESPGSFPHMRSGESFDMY
In short: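 In PBS with 2% BSA, salmon testes DNA and 50 µM zinc acetate, 200 nM protein was incubated on a custom Agilent array at 25 °C for 1 h and then washed off. The array had been made double-stranded by primer extension with Cy5-dUTP and blocked with 2% BSA. The proteins were transcription factors fused N-terminally to polyhistidine and DsRed, expressed in E. coli BL21-CodonPlus and purified on Ni–NTA. The binding signal is per-feature fluorescence intensity (arbitrary units) from an Axon 4000B scanner.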

Sequence | binding signal
ATGATTGATCGATCATCAAGCTAAAGATAATGCTATGCAACGGAGTCACCTAGTGCAG | 55100 fluorescence intensity (a.u.)
TGCATTGATTTGGTATAATTGACCATGCTTTGCGATGCAACGGAGTCACCTAGTGCAG | 57700 fluorescence intensity (a.u.)
ATTAACCATAACCTAATTTGGATAAGCCGACATGGATCGGCGGAGTCACCTAGTGCAG | 8230 fluorescence intensity (a.u.)
TATTTAAATTCAAATTGAAATTCAAATTTAAATCGGATATCGGAGTCACCTAGTGCAG | 16800 fluorescence intensity (a.u.)
CTTAATTAATAGGGTATTAATAACCTCCCTAAAGTCATTGCGGAGTCACCTAGTGCAG | 60200 fluorescence intensity (a.u.)
ACGGAATGAACACTAATTTACTTAATACATAGAACCACGGCGGAGTCACCTAGTGCAG | 19400 fluorescence intensity (a.u.)
CTTGAGATGATTAGACTCCTAATGTAGCTCATGATTATATCGGAGTCACCTAGTGCAG | 14400 fluorescence intensity (a.u.)
TCTACTAATTTAAAGTTGCAGTGTTCCTCCTCCCTCCTACCGGAGTCACCTAGTGCAG | 10700 fluorescence intensity (a.u.)
AGTTTCATTAAATTTAATATTAAACATATTTTGATAATATCGGAGTCACCTAGTGCAG | 5680 fluorescence intensity (a.u.)
ATTGATAAGCCTAATTTAGACATCAAACCAAACCAGCCCTCGGAGTCACCTAGTGCAG | 14300 fluorescence intensity (a.u.)
ACATTTACTTAATTGTAAATATATATTTTGGTAATATATGCGGAGTCACCTAGTGCAG | 9650 fluorescence intensity (a.u.)
AGATAATTAAGTATTTTACGTAAAATAAGATAGTATTAATCGGAGTCACCTAGTGCAG | 5240 fluorescence intensity (a.u.)
AAAAGCACATGATTATATCTCATTTTATGGTCTTAGAGCACGGAGTCACCTAGTGCAG | 3350 fluorescence intensity (a.u.)
GATGATTGATGGGAATATAGAGATCCCATGTTTTCCAGCTCGGAGTCACCTAGTGCAG | 61000 fluorescence intensity (a.u.)
TAATAACTTATACTGATATTGATTACTCCCTCCATCCCTACGGAGTCACCTAGTGCAG | 11800 fluorescence intensity (a.u.)
GTGACATCATAATTTAGATTTAACTTATTCGTGCATATTACGGAGTCACCTAGTGCAG | 9460 fluorescence intensity (a.u.)
TACCCATCTTCCATTGACAGACAATTGGGCCCCACTCCGCCGGAGTCACCTAGTGCAG | 7450 fluorescence intensity (a.u.)
GGCGTATTTCCCAATCATTGTGCGGTCCAAAACCATCGCCCGGAGTCACCTAGTGCAG | 10000 fluorescence intensity (a.u.)
TTTTAGGATGATTTAATTGTAAATTTAAAATTAAAATGGTCGGAGTCACCTAGTGCAG | 35400 fluorescence intensity (a.u.)
ATATTATTTATAAATTGTGTGTGCAACTGACTTGTGGGCCCGGAGTCACCTAGTGCAG | 3490 fluorescence intensity (a.u.)
TGTGATTAAATGATTCCTCCAGTGCTATATGCCTATATAACGGAGTCACCTAGTGCAG | 17500 fluorescence intensity (a.u.)
AACTTATTCCAATTATCAAACTCCGCTGCTCAACCAGGCCCGGAGTCACCTAGTGCAG | 5860 fluorescence intensity (a.u.)
ATAGTATATGATGGATGAGATGGATGCATAGATGGATTGGCGGAGTCACCTAGTGCAG | 3330 fluorescence intensity (a.u.)
AACTTATAAATTGATTTATAAGTCTAAATAAAGAGGCACCCGGAGTCACCTAGTGCAG | 55800 fluorescence intensity (a.u.)
TGCACCAATTTGATTGATACCAATTTGCTTTAATTTCGTCCGGAGTCACCTAGTGCAG | 57200 fluorescence intensity (a.u.)
ATTTGATTGACGAGGTATAGTAAAATGCGTCAACTTATGTCGGAGTCACCTAGTGCAG | 63200 fluorescence intensity (a.u.)
CATGTTAATTTGGGACGAGAGTCGGACTCCTATTTCCTTTCGGAGTCACCTAGTGCAG | 7570 fluorescence intensity (a.u.)

Sequence | binding signal
CCTGACAGGTCATCTCCTGATTGAAACCAAAATGTTGGATCGGAGTCACCTAGTGCAG | 60700 fluorescence intensity (a.u.)
GATAATTTGAACCATAGATTTATCATTCAAAGGCTATAAACGGAGTCACCTAGTGCAG | 9720 fluorescence intensity (a.u.)
GGTCGATCCATCGATTGATGGATCAATAATGCAAGCAAGCCGGAGTCACCTAGTGCAG | 5030 fluorescence intensity (a.u.)
TGAAAATGATTTGGGATGGCATTTCAGCGGGTTGGGCTCACGGAGTCACCTAGTGCAG | 22000 fluorescence intensity (a.u.)
AGTTACTAATTGATTCAGATGCATGGCAGTATAATTGTCTCGGAGTCACCTAGTGCAG | 44900 fluorescence intensity (a.u.)
GGCTAATTTGGCGAGGTAATACGGTAGTATAGCACGGTTACGGAGTCACCTAGTGCAG | 10500 fluorescence intensity (a.u.)
TCCCCTTGATTGATTGATCACCATTATTATAACATCCTCTCGGAGTCACCTAGTGCAG | 64400 fluorescence intensity (a.u.)
ATACATTAATTTGATGCCCCAATAGAAGCACGCCAATCATCGGAGTCACCTAGTGCAG | 12000 fluorescence intensity (a.u.)
CTACCTTTAATTAGCTTTGCCATAAACGACGTGGGAGTATCGGAGTCACCTAGTGCAG | 10300 fluorescence intensity (a.u.)
CCAGTCAAGGGAACAGATTGACCAATCGTTCACACCAGTGCGGAGTCACCTAGTGCAG | 18400 fluorescence intensity (a.u.)
CCAATTGACTATATATAACATAGTACTTGCTAGCTTAATTCGGAGTCACCTAGTGCAG | 3640 fluorescence intensity (a.u.)
ATTCCAATTGATTTTAGTTAGTTTTCATACATAGTTAACACGGAGTCACCTAGTGCAG | 10900 fluorescence intensity (a.u.)
CACTTCTGTACTTGGCGTGATTGGGCCGCGGACCGGTAGACGGAGTCACCTAGTGCAG | 3750 fluorescence intensity (a.u.)
TAGTGTAATTTAACACTTAATTAGCCACATTTGTTACACACGGAGTCACCTAGTGCAG | 61900 fluorescence intensity (a.u.)
TCGTAAAATTAATTGTAAATTGTAATATGATAACAAGGCCCGGAGTCACCTAGTGCAG | 33100 fluorescence intensity (a.u.)
GATTGGTCATAATTATATATATATATTACTTCCTAATCACCGGAGTCACCTAGTGCAG | 6390 fluorescence intensity (a.u.)
TTTTGATTGATAAGTATAACCATGTATAAGCGAAACAATGCGGAGTCACCTAGTGCAG | 64500 fluorescence intensity (a.u.)
AACGTATTTGGCCCAATTAAGTATATACATATGTAATGCGCGGAGTCACCTAGTGCAG | 3420 fluorescence intensity (a.u.)
TTAACAGATTCTTCTTAATTAATAAATAAGCTGTCATGATCGGAGTCACCTAGTGCAG | 17300 fluorescence intensity (a.u.)
CGTGAGTGAAATTTTAATTACGTGTACATATAGGGGAGTACGGAGTCACCTAGTGCAG | 20500 fluorescence intensity (a.u.)
AAAAGGATATGATTTGAAATGGCATTAAAGTGAATAGGCCCGGAGTCACCTAGTGCAG | 4540 fluorescence intensity (a.u.)
ATGAAGAAACTGTTGGTGATTTGACAAGTAGGCTTGGTTCCGGAGTCACCTAGTGCAG | 6530 fluorescence intensity (a.u.)
TTGATCTGATTAATTAACTGATCAGACGGGTCGACGGGACCGGAGTCACCTAGTGCAG | 55700 fluorescence intensity (a.u.)
TTATTTGACACAATGCGATTGAATTGGGGTGCAGGAGTATCGGAGTCACCTAGTGCAG | 6780 fluorescence intensity (a.u.)
CTTAATTACTATTCCCTCCGTCATACAATATAAGAGATTTCGGAGTCACCTAGTGCAG | 22500 fluorescence intensity (a.u.)
AACTTAATTAAATTTAAAGCAGTTTGATTTTGACTAAAGTCGGAGTCACCTAGTGCAG | 31800 fluorescence intensity (a.u.)
TCTTGACACCGGCCGGATTGATCTATCATCCATCCATCGACGGAGTCACCTAGTGCAG | 12300 fluorescence intensity (a.u.)

Reference: PMC7819943, “Rice protein-binding microarrays: a tool to detect cis-acting elements near promoter regions in rice”
